Screening data deposited in PubChem BioAssay by Broad Institute.
These entries were drawn from the full list.
aSyn UTR act = Activators via SNCA 5'UTR binding, MLPCN; alpha-synuclein 5'UTR reporter, activators screen; activity score, % (tested at 7.5 µM), hits read low; hit rate 7.1% among 300,000; AID 1814, 2009; in the data active means activity score below about -60%
Large screens that a line does not name were inactive.

Cc1nn(C)cc1CNC(=O)Nc1ccc(Cl)c(Cl)c1	aSyn UTR act -145
CCOc1ccc(-c2csc(Cn3c(CN4CCN(C)CC4)nc4ccccc4c3=O)n2)cc1	aSyn UTR act -65.6
COc1cc(/C=C2/C(=N)N3C(c4ccccc4)=CSC3=NC2=O)ccc1OCC(=O)O	aSyn UTR act -68
CSc1ccc(CNc2ccc(C)c(C)c2)cc1	aSyn UTR act -139
CCc1nnc(NC(=O)c2ccc3ncsc3c2)s1	aSyn UTR act -102.0
CC(C)(C)NC(=O)N1CCN(c2nc(-c3ccccc3)ns2)CC1	aSyn UTR act -119
CC1C2CC(C/C2=N/NC(=O)c2cccs2)C1(C)C (centres undefined)	aSyn UTR act -74
CCOc1ccc(-n2c(SCC(=O)Nc3nccs3)nc3c(c2=O)SCC3)cc1	none
CCc1c(C)[nH]c(C(=O)OCc2ccccc2)c1C	aSyn UTR act -74.7
O=C(N/N=C/c1ccc2c(c1)OCO2)c1cccc(NC(=O)c2ccccc2Cl)c1	aSyn UTR act -158
Oc1c(C=NCc2ccccc2)sc2ccccc12	aSyn UTR act -103
CCCC(=O)Nc1ccc2nc(SCC(=O)Nc3ccc(N4CCOCC4)c(Cl)c3)sc2c1	aSyn UTR act -150
CCN1CCN(c2ccc(NC(=O)c3ccc(Br)o3)cc2)CC1	aSyn UTR act -91
O=C(O)c1ccc(N/N=C/c2cc3ccccc3nc2Cl)cc1	aSyn UTR act -142.8
CCOC(=O)C1=C(c2ccccc2)O/C(=C(/C#N)C(F)(F)F)S1	aSyn UTR act -63.5
CCOc1ccc(NC(=O)c2ccccc2SC)cc1	aSyn UTR act -110
O=C(Nc1nc2ccc(F)cc2s1)c1cccs1	aSyn UTR act -222.9
Cc1cc(=O)oc2cc(Nc3ccccc3)ccc12	aSyn UTR act -90
O=C(Nc1ccc(Cl)c(Cl)c1)c1ccc(Cn2cc(Cl)cn2)cc1	aSyn UTR act -120.1
CCOc1ccc(C(=O)COC(=O)Cc2n[nH]c(=O)c3ccccc23)cc1	aSyn UTR act -87.2
CCN(CC)C(=O)CSc1nnc(-c2ccccc2)o1	aSyn UTR act -137
O=C(NCCSc1ccccc1)c1ccccc1Cl	aSyn UTR act -82
O=C(O)C1CC(=O)N(c2ccc(OCc3ccccc3)cc2)C1 (centres undefined)	aSyn UTR act -66
CCc1ccc(NC(=O)c2ccc3ncsc3c2)cc1	aSyn UTR act -155.2
Cc1[nH]n(C(N)=S)c(=O)c1N=Nc1cccc(C(F)(F)F)c1	aSyn UTR act -165
COc1ccc(C2C(C(=O)c3cccs3)=C(O)C(=O)N2c2nncs2)cc1 (centres undefined)	aSyn UTR act -108
CCOC(=O)c1nc(NNC(=O)c2ccc([N+](=O)[O-])cc2)sc1C	none
